This is an account of results in PubChem BioAssay (NCATS).

Results filed as inconclusive are left out. The list shows a part of the results. Calls of active or inactive are those of the source. Unless noted, calls come from the whole dose curve; as a rule, active = well fitted curve in the direction sought with a large enough effect; inconclusive = small, poorly fitted or top-dose-only effect, or another doubt; inactive = no such curve, though single readings can be large; an effect the other way counts as inactive or inconclusive.

The target of test [1] is Peroxisome proliferator-activated receptor delta (Homo sapiens) (UniProt Q03181). Put plainly: qHTS assay for small molecule agonists of peroxisome proliferator-activated receptor delta signaling (AID 588534; calls by dose curve;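 note: 0% = DMSO basal wells and 100% = positive control agonist at 10 µM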). Summed up: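 Agonist-mode qHTS; reporter cells, 5 hrs 37 C pre-incubation; compound titration, 18 hrs 37 C; CCF4 dye, 2 hrs RT; fluorescence read. EC50/efficacy via Hill fit.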
Chain of Peroxisome proliferator-activated receptor delta (Homo sapiens) (Q03181 whole entry, looked up): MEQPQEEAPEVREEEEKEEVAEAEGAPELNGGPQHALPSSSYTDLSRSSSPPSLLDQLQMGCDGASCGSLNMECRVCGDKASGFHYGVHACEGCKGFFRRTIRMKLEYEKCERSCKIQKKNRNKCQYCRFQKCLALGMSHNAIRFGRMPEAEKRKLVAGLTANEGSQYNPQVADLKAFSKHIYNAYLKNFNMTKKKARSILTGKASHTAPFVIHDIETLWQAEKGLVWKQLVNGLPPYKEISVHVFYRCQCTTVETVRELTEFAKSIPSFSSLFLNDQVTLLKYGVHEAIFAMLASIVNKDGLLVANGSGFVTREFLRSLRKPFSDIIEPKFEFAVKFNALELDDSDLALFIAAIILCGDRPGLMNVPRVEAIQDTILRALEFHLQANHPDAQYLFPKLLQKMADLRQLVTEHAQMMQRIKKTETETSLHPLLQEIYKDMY
(In general: In qHTS, concentration-response curves come from the screen itself.)

Test [2] is described as follows: qHTS assay for small molecule agonists of the antioxidant response element (ARE) signaling pathway (AID 651741; active = well fitted activation curve with a large enough effect in the signal ratio; the % refers to the signal ratio; note: potency is the fitted concentration of half-maximal effect). Summed up:
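Stably integrated ARE-beta-lactamase reporter HepG2 cells; 16 h compound incubation, 37 C; LiveBLAzer FRET substrate 2 h at room temperature; fluorescence intensity.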

Test [3] can be described thus: qHTS assay for environmental chemicals that activate the Aryl hydrocarbon Receptor (AhR) signaling pathway (AID 651777). Note: potency is the fitted concentration of half-maximal effect; nearly all actives have a fitted effect of over 15% in size. Particulars: 1A2-DRE human hepatoma cells, luciferase, 24 h; activation: stronger effect = higher value. An outline of the steps:
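Human hepatoma 1A2-DRE cells stably carrying a DRE/CYP1A2 promoter–luciferase reporter, 1,200 cells/well, exposed to compound 24 hr at 37 C. Luciferase read by One-Glo luminescence after 30 min at room temperature; increased signal marks AhR activation.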

The target in test [4] is Cytochrome P450 3A4 (Homo sapiens) (UniProt P08684). Put plainly: qHTS Assay for Activators of Cytochrome P450 3A4 (AID 885). Note: nearly all actives have a fitted effect of over 65% in size. Summed up: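 Luminescent readout of luciferin formed from 25 uM Luciferin-PPXE (KM level) by 20 nM CYP3A4 in 200 mM KPO4, with 60 min NADPH-driven reaction at room temperature after 10 min compound exposure. Ketoconazole (57 uM) defined 100% inhibition.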
Chain of Cytochrome P450 3A4 (Homo sapiens) (P08684 whole entry, looked up): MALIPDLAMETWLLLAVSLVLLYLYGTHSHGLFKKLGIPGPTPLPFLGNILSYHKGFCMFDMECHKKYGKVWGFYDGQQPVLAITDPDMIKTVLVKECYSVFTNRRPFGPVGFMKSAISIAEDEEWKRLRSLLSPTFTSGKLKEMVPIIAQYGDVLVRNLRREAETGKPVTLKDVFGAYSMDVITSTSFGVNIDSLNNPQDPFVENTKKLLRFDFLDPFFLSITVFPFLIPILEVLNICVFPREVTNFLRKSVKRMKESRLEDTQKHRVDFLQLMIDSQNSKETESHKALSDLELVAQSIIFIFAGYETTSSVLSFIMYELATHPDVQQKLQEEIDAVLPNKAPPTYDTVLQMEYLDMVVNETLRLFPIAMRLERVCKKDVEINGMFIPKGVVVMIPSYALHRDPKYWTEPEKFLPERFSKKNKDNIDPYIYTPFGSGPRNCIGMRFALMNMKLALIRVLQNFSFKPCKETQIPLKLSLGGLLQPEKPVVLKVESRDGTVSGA

Test [5] in a line: qHTS assay for small molecule disruptors of the mitochondrial membrane potential - 1 hr assay (AID 651754; calls by dose curve; note: potency is the fitted concentration of half-maximal effect; nearly all actives have a fitted effect of over 35% in size). Summed up: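 Loss of mitochondrial potential shifts the cationic dye from red mitochondrial aggregates to green cytoplasmic monomers. Cells (HepG2) are treated with compound for 1 hr before a 30 min dye incubation at 37C.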
Test [6] in a line: qHTS assay for small molecule disruptors of the mitochondrial membrane potential - 5 hr assay (AID 651755; calls by dose curve; note: potency is the fitted concentration of half-maximal effect; nearly all actives have a fitted effect of over 40% in size). Summed up: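 Read-out: ratiometric Mito-MPS fluorescence, green monomer (ex 490/em 535) vs red mitochondrial aggregate (ex 540/em 590). HepG2 cells treated 5 hr at 37C before 30 min dye loading.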
Test [7] concerns the target Nuclear receptor ROR-gamma (Homo sapiens) (UniProt P51449). Briefly: qHTS assay for small molecule antagonists of the retinoid-related orphan receptor gamma (ROR-gamma) signaling pathway (AID 651802).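 Note: CHO cells with doxycycline-induced ROR-gamma expression; series mostly up to about 92 µM; % is set by controls: 0 for no effect and ±100 for the full control effect; nearly all actives have a fitted effect of over 60% in size.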 An outline of the steps: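 Steps: cells dispensed; compound or DMSO transferred by pin tool; doxycycline added to induce the ROR response element-driven luciferase; plates held 16hr at 37C; ONE-Glo added and luminescence measured.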

The nature of test [8]: qHTS for Inhibitors of the vitamin D receptor (VDR): Hit Validation using a Texas Red Assay (AID 602201). Note: % is set by controls: 0 for no effect and ±100 for the full control effect. Summed up: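 Fluorescence polarization with 1.5 uM VDR-LBD, LG19078 and 7 nM Texas Red (final). After 2 hours at ambient temperature, read at Ex 595 nm/Em 615 nm.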
Test [9] has as its target Vitamin D3 receptor (Homo sapiens) (UniProt P11473). Briefly: qHTS for Inhibitors of the vitamin D receptor (VDR): Hit Validation in Primary Screen (AID 602199). Note: potency is the fitted concentration of half-maximal effect. Particulars: VDR-coactivator inhibition assay, qHTS confirmation. Summed up:
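Fluorescence polarization (Ex 620/Em 688 nm) of Alexa 647-SRC2-3 peptide with 800 nM VDR and 5 uM LG19078. Compounds at several concentrations, 2 h at room temperature.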

Test [10] shares this target. Put plainly: qHTS for Inhibitors of the vitamin D receptor (VDR): Hit Validation using a Fluorescein Assay (AID 602200). Note: potency is the fitted concentration of half-maximal effect. Particulars: VDR-coactivator binding, fluorescein fluorescence polarization. Summed up: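 Fluorescence polarization: 1.5 uM VDR-LBD, 5 uM LG19078 and 5 nM fluorescein-labeled SRC2-3 peptide (final) with compounds, 2 h at room temperature. Read at Ex 495/Em 520 nm; peptide-only wells served as control.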

For test [11] the target is unchanged. Briefly: qHTS for Inhibitors of the vitamin D receptor (VDR): Hit Validation using a Beta-Lactamase Assay (AID 602202). Note: % is set by controls: 0 for no effect and ±100 for the full control effect. Summed up:
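Stably transfected HEK293 cells expressing VDR-GAL4 DNA-binding domain fusion with UAS-driven beta-lactamase reporter, activated by agonist LG190178; compounds incubated 18 h, then FRET beta-lactam substrate 2 h; cleaved substrate read at 447 nm emission.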

In test [12] the target is Flap endonuclease 1 (Homo sapiens) (UniProt P39748). Put plainly: qHTS Assay for the Inhibitors of FEN1: Confirmatory Assay for Cherry-picked Compounds (AID 720498). Note: potency is the fitted concentration of half-maximal effect; nearly all actives have a fitted effect of over 60% in size. Particulars: FEN1 flap cleavage, TAMRA/BHQ2 fluorogenic DNA substrate. An outline of the steps:
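Human FEN1 (10 nM reagent) was preincubated with compounds for 15 min at room temperature, then 50 nM final double-flap DNA substrate (5'-TAMRA flap, BHQ-2 quencher strand) was added. Fluorescence (ex 525/em 598 nm) was read at 0 and 15 min.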

In test [13] the target is DNA polymerase eta (Homo sapiens) (UniProt Q9Y253). Briefly: qHTS for Inhibitors of Polymerase Eta: Confirmatory Assay for Cherry-picked Compounds (AID 720502). Note: potency is the fitted concentration of half-maximal effect. Particulars: Pol eta primer extension, TAMRA/BHQ fluorescence, 10 min. Summed up:
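Pol eta 10 nM; substrate 50 nM final (unlabeled primer, TAMRA reporter, BHQ-2 template); preincub. 15 min RT; reads t=0 and t=10 min at ex525/em598.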

In test [14] the target is Cytochrome P450 3A4 (Homo sapiens) (UniProt P08684). Briefly: qHTS Assay for Inhibitors and Substrates of Cytochrome P450 3A4 (AID 884). Note: potency is the fitted concentration of half-maximal effect; nearly all actives have a fitted effect of over 50% in size. Summed up: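 Luminescent readout of luciferin produced by CYP3A4 (20 nM) dealkylation of Luciferin-PPXE, 25 uM (its KM). NADPH-driven reaction ran 60 min at RT after 10 min compound preincubation; data scaled to 57 uM ketoconazole as 100% inhibition.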

The target in test [15] is Vitamin D3 receptor (Homo sapiens) (UniProt P11473). Briefly: qHTS assay for small molecule antagonists of vitamin D receptor signaling (AID 588541; calls by dose curve;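 note: receptor activated by calcitriol during compound treatment; series mostly up to about 77 µM; % is set by controls: 0 for no effect and ±100 for the full control effect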). An outline of the steps: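 VDR-UAS-bla HEK293T cells in 2% charcoal-stripped FBS were stimulated with 1-alpha,25-dihydroxyvitamin D3 (3 nM final) plus compound for 16 h at 37 C. The beta-lactamase CCF4 readout was normalized to 50 nM agonist and DMSO, and Hill fits gave IC50.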
Chain of Vitamin D3 receptor (Homo sapiens) (P11473 whole entry, looked up): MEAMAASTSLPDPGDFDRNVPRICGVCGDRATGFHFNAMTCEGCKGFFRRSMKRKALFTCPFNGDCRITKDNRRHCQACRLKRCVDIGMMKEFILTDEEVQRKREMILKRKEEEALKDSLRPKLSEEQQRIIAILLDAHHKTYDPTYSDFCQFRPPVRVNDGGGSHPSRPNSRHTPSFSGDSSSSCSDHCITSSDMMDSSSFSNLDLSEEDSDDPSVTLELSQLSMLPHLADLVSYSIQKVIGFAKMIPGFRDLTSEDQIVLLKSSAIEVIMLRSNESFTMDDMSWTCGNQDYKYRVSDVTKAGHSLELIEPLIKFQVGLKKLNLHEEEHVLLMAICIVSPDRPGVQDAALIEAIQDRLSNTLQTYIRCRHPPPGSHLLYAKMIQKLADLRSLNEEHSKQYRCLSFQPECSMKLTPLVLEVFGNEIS

The nature of test [16]: qHTS assay for small molecule agonists of retinoid X receptor alpha signaling (AID 588544; calls by dose curve;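 for activation: 0% = DMSO basal wells and 100% = reference agonist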). Particulars: HEK293T RXRa-UAS-bla, beta-lactamase reporter, 18 h; 530 nm emission.
The target of test [17] is Retinoic acid receptor RXR-alpha (Homo sapiens) (UniProt P19793). Described as above.
Test [18] concerns the target Voltage-gated inwardly rectifying potassium channel KCNH2 (Homo sapiens) (UniProt Q12809). Briefly: qHTS Assay for Small Molecule Inhibitors of the Human hERG Channel Activity (AID 588834).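 Note: top concentration of the series differs between compounds; % is set by controls: 0 for no effect and ±100 for the full control effect; lower thallium flux fluorescence means stronger hERG block; nearly all actives have a fitted effect of over 50% in size.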 Summed up:
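Thallium-flux (FluxOR) read-out on FDSS: fluorescence read 10 s before and 2 min after stimulation buffer. hERG-BacMam-transduced U2OS cells, compound exposure about 10 min. AC50 by standard Hill equation.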

The target of test [19] is Luciferin 4-monooxygenase (Photinus pyralis) (UniProt P08659). Briefly: Biochemical firefly luciferase enzyme assay for NPC (AID 624030). Note: potency is the fitted concentration of half-maximal effect; nearly all actives have a fitted effect of over 70% in size. An outline of the steps: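 Purified P. pyralis luciferase at 10 nM in 50 mM Tris Acetate (final), luminescence read within 5 minutes of enzyme addition to compounds. Activity normalised to PTC124 versus DMSO; concentration-response curves classed by r2, magnitude and activity.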
Chain of Luciferin 4-monooxygenase (Photinus pyralis) (P08659 whole entry, looked up): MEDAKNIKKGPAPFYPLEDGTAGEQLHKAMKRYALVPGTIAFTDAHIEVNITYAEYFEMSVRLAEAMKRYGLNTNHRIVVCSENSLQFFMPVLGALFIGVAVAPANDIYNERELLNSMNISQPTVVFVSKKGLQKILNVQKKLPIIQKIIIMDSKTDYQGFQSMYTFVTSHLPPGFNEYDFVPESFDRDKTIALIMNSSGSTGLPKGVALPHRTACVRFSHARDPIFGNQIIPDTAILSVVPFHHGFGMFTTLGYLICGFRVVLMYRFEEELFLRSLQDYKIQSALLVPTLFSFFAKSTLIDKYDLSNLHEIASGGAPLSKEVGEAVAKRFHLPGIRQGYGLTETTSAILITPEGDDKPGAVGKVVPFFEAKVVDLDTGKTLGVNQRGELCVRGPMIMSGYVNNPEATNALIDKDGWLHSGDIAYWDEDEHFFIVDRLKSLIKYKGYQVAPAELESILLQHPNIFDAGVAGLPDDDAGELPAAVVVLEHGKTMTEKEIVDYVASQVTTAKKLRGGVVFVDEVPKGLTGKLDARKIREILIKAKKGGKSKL

Test [20] is described as follows: S16 Schwann cell PMP22 intronic element firefly luciferase assay (AID 624032).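 Note: series mostly up to about 58 µM; plate controls were DMSO for no effect and PTC124 positive control mean for full effect; nearly all actives have a fitted effect of over 30% in size.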 An outline of the steps:
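Rat S16 Schwann cells stably carrying firefly luciferase driven by a PMP22 intronic element, in 10% FBS, treated 24 h at 37 C. ONE-Glo luminescence normalized to PTC124 control and DMSO (0%); curves classed by r2, magnitude and activity.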

Test [21] in a line: S16 Schwann cell viability assay (CellTiter-Glo assay) (AID 624031). Note: potency is the fitted concentration of half-maximal effect; nearly all actives have a fitted effect of over 70% in size. An outline of the steps:
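Native S16 rat Schwann cells, 500-750 cells/well in DMEM with 10% FBS, dosed with compound after overnight culture and incubated 24h at 37 degree Celsius/5% CO2. Viability by CellTiter-Glo luminescence; % activity normalized to no-cell wells and DMSO-treated cells.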
On the technique in general: Cellular ATP, detected with luciferase, serves as a proxy for viable cell number.

Test [22] in a line: qHTS Assay for Identifying Gametocytocidal Compounds (AID 743244). Note: potency is the fitted concentration of half-maximal effect. Particulars: P. falciparum 3D7 stage III-V gametocytes, alamarBlue, 72 h; max response: stronger effect = lower value. An outline of the steps: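 Late gametocytes (III–V), P. falciparum 3D7; 72 h drug, then 24 h alamarBlue; resazurin reduction read by fluorescence.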
A short description of test [23]: qHTS screen for small molecules that inhibit ELG1-dependent DNA repair: Hit Confirmation in Cell-Based Luciferin Assay (AID 624247). Note: potency is the fitted concentration of half-maximal effect. Particulars: cell-free firefly luciferase luminescence counter-screen, ViewLux. An outline of the steps: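 Compounds were added to luciferase substrate reagent, with DMSO-only wells as vehicle controls. Luciferase enzyme was added after the compounds, and the signal was recorded as luminescence.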

Test [24] deals with ATPase family AAA domain-containing protein 5 (Homo sapiens) (UniProt Q96QE3). Briefly: HTS assay for small molecules that inhibit ELG1-dependent DNA repair in human embryonic kidney (HEK293T) cells expressing luciferase-tagged ELG1: Hit Confirmation (AID 624248). Note: potency is the fitted concentration of half-maximal effect; nearly all actives have a fitted effect of over 55% in size. Particulars: HEK293T ELG1-luciferase levels, luminescence; cells co-treated with 5-fluorouridine. An outline of the steps:
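HEK293T cells expressing luciferase-tagged ELG1 treated with 5-fluorouridine plus compound for 16 h at 37 C; luciferase activity then measured with ONE-Glo after 30 min at room temperature.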

For test [25] the target is unchanged. Put plainly: qHTS screen for small molecules that inhibit ELG1-dependent DNA repair in human embryonic kidney (HEK293T) cells expressing luciferase-tagged ELG1: Hit Confirmation using MMS Stimulated ELG1 (AID 624249). Note: potency is the fitted concentration of half-maximal effect; nearly all actives have a fitted effect of over 60% in size. Particulars: HEK293T luciferase-tagged ELG1 level. An outline of the steps:
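Luminescence read-out (Amplight) of an ELG1-luc reporter in HEK293T cells after 16 h of compound exposure under MMS stimulation at 10 µM final. Inhibition appears as reduced luciferase activity.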

The nature of test [26]: qHTS screen for small molecules that inhibit ELG1-dependent DNA repair: Hit Confirmation with MMS Viability (AID 624251).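 Note: potency is the fitted concentration of half-maximal effect; viability read 16 h after compound addition; nearly all actives have a fitted effect of over 60% in size.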 Particulars: Cell viability with MMS. An outline of the steps: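 CellTiter-Glo viability of ELG1-luc HEK293T cells after 16 h with compound plus 10 µM MMS.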

Chain of ATPase family AAA domain-containing protein 5 (Homo sapiens) (Q96QE3 whole entry, looked up, the tested form may be a part): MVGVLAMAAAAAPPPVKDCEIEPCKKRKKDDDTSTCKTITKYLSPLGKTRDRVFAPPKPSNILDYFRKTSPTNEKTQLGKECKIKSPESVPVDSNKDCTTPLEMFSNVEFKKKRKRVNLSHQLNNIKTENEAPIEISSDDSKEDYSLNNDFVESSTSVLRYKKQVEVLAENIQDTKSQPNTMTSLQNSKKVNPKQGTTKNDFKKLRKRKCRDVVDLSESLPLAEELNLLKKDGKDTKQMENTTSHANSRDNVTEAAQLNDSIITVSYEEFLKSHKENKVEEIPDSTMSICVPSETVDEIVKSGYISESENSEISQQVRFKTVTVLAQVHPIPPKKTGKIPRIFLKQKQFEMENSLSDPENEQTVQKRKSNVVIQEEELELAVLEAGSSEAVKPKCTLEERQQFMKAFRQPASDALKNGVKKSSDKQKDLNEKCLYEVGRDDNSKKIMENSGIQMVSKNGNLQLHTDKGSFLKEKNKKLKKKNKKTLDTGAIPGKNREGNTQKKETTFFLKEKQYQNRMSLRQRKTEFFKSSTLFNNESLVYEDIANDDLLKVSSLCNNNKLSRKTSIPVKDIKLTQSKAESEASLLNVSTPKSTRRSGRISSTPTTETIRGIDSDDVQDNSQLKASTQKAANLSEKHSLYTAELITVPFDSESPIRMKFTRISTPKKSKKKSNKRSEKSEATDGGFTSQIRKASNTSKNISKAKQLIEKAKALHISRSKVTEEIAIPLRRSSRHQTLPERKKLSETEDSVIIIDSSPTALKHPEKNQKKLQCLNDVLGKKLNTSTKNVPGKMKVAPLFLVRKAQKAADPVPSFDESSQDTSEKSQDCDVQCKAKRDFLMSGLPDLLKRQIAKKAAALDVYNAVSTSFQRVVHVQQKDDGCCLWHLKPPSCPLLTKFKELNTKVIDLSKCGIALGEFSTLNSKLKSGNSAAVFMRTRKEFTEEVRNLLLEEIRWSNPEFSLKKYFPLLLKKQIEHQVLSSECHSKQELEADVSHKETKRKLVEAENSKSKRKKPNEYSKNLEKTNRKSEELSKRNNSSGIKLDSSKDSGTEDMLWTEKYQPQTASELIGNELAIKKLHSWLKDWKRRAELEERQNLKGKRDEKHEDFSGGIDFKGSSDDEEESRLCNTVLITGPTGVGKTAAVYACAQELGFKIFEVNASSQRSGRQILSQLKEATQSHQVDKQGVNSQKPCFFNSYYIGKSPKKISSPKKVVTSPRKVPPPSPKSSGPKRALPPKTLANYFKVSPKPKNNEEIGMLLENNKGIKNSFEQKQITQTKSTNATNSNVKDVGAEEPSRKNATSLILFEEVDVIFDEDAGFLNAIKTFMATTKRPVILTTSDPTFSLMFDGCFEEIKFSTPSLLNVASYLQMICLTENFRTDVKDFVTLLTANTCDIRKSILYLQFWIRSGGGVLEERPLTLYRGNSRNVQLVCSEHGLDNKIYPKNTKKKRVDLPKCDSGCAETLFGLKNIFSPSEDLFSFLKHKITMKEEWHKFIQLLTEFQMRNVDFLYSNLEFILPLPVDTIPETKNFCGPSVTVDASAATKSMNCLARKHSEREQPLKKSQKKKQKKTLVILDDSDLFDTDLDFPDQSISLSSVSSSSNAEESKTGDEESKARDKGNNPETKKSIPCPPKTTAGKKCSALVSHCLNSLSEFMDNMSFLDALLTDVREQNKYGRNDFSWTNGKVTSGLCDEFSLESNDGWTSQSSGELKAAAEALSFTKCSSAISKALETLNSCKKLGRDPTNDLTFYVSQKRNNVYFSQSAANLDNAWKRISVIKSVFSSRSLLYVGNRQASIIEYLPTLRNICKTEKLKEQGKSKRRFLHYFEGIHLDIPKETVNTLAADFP
Chain of Nuclear receptor ROR-gamma (Homo sapiens) (P51449 whole entry, looked up): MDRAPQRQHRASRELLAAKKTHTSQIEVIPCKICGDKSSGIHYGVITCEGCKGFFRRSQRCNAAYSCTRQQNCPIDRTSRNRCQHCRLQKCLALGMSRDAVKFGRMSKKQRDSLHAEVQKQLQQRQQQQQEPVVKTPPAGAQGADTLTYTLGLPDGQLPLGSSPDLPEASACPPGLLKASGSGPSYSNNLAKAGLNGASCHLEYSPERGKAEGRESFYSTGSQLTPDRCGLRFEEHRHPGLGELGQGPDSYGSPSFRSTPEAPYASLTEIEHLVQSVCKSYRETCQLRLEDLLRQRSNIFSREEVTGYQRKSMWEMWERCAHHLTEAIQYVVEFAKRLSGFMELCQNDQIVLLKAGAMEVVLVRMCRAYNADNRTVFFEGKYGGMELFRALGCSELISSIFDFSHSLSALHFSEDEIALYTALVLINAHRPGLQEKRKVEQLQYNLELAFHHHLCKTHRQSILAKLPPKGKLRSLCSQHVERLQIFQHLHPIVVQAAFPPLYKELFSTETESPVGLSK
Chain of Flap endonuclease 1 (Homo sapiens) (P39748 whole entry, looked up): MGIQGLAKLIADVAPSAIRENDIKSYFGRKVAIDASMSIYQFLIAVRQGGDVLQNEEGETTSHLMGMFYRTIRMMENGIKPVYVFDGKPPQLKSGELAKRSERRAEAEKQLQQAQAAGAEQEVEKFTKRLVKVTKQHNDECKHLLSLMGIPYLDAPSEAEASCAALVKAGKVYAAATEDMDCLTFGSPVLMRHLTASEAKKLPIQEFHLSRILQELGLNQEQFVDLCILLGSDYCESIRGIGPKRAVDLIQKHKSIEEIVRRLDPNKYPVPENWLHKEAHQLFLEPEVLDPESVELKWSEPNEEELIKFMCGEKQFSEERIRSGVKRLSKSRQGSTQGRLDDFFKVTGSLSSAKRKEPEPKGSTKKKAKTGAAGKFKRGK

Take `C=CCCC`: the compound was called inactive in test [1]. For the same compound, the figures for the Potency in [2] and in test [3] were 66.8 µM (active) and 22.4 µM (active), respectively.
Take `Cc1c(N)cccc1N`: the Potency result in test [4] and in test [7] was “inactive” in each case. Moreover, the result in [1] was inactive. In addition, the Potency in test [5] and in test [6] was 37.6 µM (active) throughout.
As for `CC(C)n1c(O)c(C2c3cc(Cl)ccc3Oc3[nH]c(=O)n(C(C)C)c(=O)c32)c(=O)[nH]c1=O` (stereo unspecified), the Potency entry in test [8] is “inactive”.
Regarding `O=c1oc2ccccc2c(O)c1[C@H]1c2ccc(O)cc2Oc2c1c(=O)oc1ccccc21`, the Potency result in test [8] is “inactive”.
On to `O=C1NC(=O)N(c2ccccc2)C(=O)/C1=C/c1ccc([N+](=O)[O-])s1`, for which the Potency was 26.7 µM (active) in test [9], 20 µM (active) in test [10], 19 µM (active) in [12] and 30.1 µM (active) in [13]. Moreover, in test [8], the Potency result was “inactive”. Besides, in test [11], the compound was classed as inactive.
Regarding `O=C1c2c(O)ccc([N+](=O)[O-])c2C(=O)c2c([N+](=O)[O-])ccc(O)c21`, the Potency in [14] is 7.94 µM (active). In addition, the outcome in [1] was inactive.
Consider `COS(C)(=O)=O`, for which the compound was called inactive in test [1]. The Potency in test [2] is 42.2 µM (active).
For `O=C1NC(=O)C(=Cc2ccc(-c3cc(Cl)ccc3[N+](=O)[O-])o2)C(=O)N1`, the Potency result in [8] is “inactive”.
For `C=CCn1c(=O)n(CC=C)c(=O)n(CC=C)c1=O`, the Potency in test [14] is 10 µM (active). Further, the result in test [1] was inactive.
In the case of `S=C(S)NCCNC(=S)S`, the Potency entry in [15] and in [17] was “inactive” each time. Moreover, in [16], the max response is 9.28%.
Take `[O-][N+](=Nc1ccccc1)c1ccccc1`: the Potency result in test [18], in test [20] and in test [7] was “inactive” in each case. For the same compound, the Potency in test [19] is 12.8 µM (active).
With `COc1cc(-c2ccc(-[n+]3nc(-c4ccccc4)nn3-c3ccc([N+](=O)[O-])cc3)c(OC)c2)ccc1-[n+]1nc(-c2ccccc2)nn1-c1ccc([N+](=O)[O-])cc1`, the Potency in test [21] was 28.7 µM (active); in [22], 5.62 µM (active).
On to `CC(=O)[O][Sn]([c]1ccccc1)([c]1ccccc1)[c]1ccccc1`, for which the Potency in test [23] is 1.99 µM (active); in test [24], 1.58 µM (active); in [25], 0.281 µM (active); in test [26] it was 0.281 µM (active).
